Data on eight compounds can be found in PubChem BioAssay (NCATS).

Assay [1] in a line: qHTS for differential inhibitors of proliferation of Plasmodium falciparum line Dd2 (AID 1882). Note: nearly all actives have a fitted effect of over 65% in size. Note: potency is the fitted concentration of half-maximal effect. To be noted: Potency: Plasmodium falciparum Dd2 proliferation inhibition. The method in brief: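 RBC culture, 0.3% parasitemia / 2.5% Hct final; cpd added by pin tool in DMSO; 72 h, 37 C, 5% CO2; lysis buffer + SYBR Green I, o/n RT dark; FI 485/535; norm. to artemisinin 0.29 uM and DMSO.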

Assay [2] in a line: qHTS for differential inhibitors of proliferation of Plasmodium falciparum line W2 (AID 1883).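 Note: parasites grown with compound for 72 h before lysis and staining.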 Note: potency is the fitted concentration of half-maximal effect. Particulars: Potency: Plasmodium falciparum W2 proliferation inhibition.
The nature of assay [3]: qHTS for differential inhibitors of proliferation of Plasmodium falciparum line HB3 (AID 1886).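 Note: parasites grown with compound for 72 h before SYBR Green readout.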 Note: potency is the fitted concentration of half-maximal effect. To be noted: Potency: Plasmodium falciparum HB3 proliferation inhibition. For orientation: In qHTS, concentration-response curves come from the screen itself.
Assay [4] can be described thus: qHTS Assay for Modulators of Human Peripheral Myelin Protein 22 (PMP22) Expression/Activity (AID 1967; active = well fitted curve in the direction sought with a large enough effect in the signal ratio; the % refers to the signal ratio). The method in brief: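 Mouse MSC80 Schwann cells carrying Pmp22 promoter–green click beetle luciferase plus EF-alpha–red luciferase control, dosed 24 h at 37 °C. Dual-filter luminescence, overlap-corrected; %Activity from green/red ratio normalised to untreated cells, concentration-response curves fitted.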

Assay [5] addresses ATP-dependent DNA helicase Q1 (Homo sapiens) (UniProt P46063). Put plainly: qHTS Validation Assay for Inhibitors of RecQ-Like Dna Helicase 1 (RECQ1) (AID 2353). An outline of the steps: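 RECQ1T1 50 nM; forked duplex (20 bp + 30-nt ss tails) 200 nM, ATP 2 mM final; pH 8.0, 2 mM MgCl2, 2.5 ug/ml poly(dI-dC); 15 min compound preincubation; discontinuous kinetic read over 2 h at RT.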

Assay [6] can be described thus: Cytometric Cell-Based qHTS for Inhibitors of the mTORC1 Signaling Pathway in MEF (Tsc2-/-, p53-/-) Cells (AID 2660).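 Note: Tsc2 and p53 null MEFs carrying empty vector with compound for 24 h; percent of cells above a phospho-rpS6 to PI ratio cutoff in each well; series mostly up to about 38 µM.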 An outline of the steps:
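Cells are plated, treated with compound for 24 hrs at 37 degree Celsius, then fixed, blocked and immunostained for phospho-rpS6 Ser235/236. Propidium iodide counterstain follows. Per-well % positive cells is derived from the PI-normalized phospho-S6 signal.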

Assay [7] is described as follows: High Content Imaging Cell-Based qHTS for Inhibitors of the mTORC1 Signaling Pathway in MEF (Tsc2-/-, p53-/-) Cells (AID 2666).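 Note: percent of cells scored positive for phospho-rpS6 Ser235/236 immunostaining by imaging.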 The method in brief: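 MEF Tsc2-/- p53-/- (empty vector), DMEM/10% FBS; cpd 24 h 37 °C; PFA fix, Alexa-488 p-rpS6 S235/236 Ab, Hoechst; imaged; rapamycin-defined inhibition; % positive cells/well.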
Assay [8] has as its target Ubiquitin carboxyl-terminal hydrolase 2 (Homo sapiens) (UniProt O75604). As to the kind of experiment: qHTS Validation Assay for Inhibitors of Ubiquitin-specific Protease USP2a Using CHOP2 as the Reporter (AID 463106). The method in brief:
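Fluorescence read-out at Ex 485nm/Em 531nm after 60min RT, following addition of 25nM Ub-CHOP2 plus 25nM reporter substrate to USP2 core (10nM) pretreated 30min with compound. Data normalized to NEM full inhibition; concentration-response curves fitted.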

For assay [9], the target named is DNA polymerase III PolC-type (Bacillus subtilis (strain 168)) (UniProt P13267). Put plainly: qHTS Validation Assay for the Inhibitors of DNA Replication in Gram-Positive Bacteria (AID 485295).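 Note: PicoGreen fluorescence of double-stranded DNA made on primed circular M13 template; series mostly up to about 57 µM.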 An outline of the steps: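 Reconstituted B. subtilis Pol III holoenzyme (PolC, beta clamp, SSB, primase) preincubated with compound, then M13Gori single-stranded circular template with dNTPs/NTPs added; room temperature reaction. Stopped with EDTA/PicoGreen; dsDNA fluorescence read, EDTA as full-inhibition control.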

The target in assay [10] is Tumor susceptibility gene 101 protein (Homo sapiens) (UniProt Q99816). Put plainly: qHTS Validation Assay for Iinhibitors of HIV-1 Budding by Blocking the Interaction of PTAP/TSG101 (AID 485342; calls by dose curve). The method in brief: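 Tsg101 binding domain (10 uM) with FITC-labeled PTAP peptide (50 nM) in HEPES pH 7.5 buffer, 20 min at r.t. with compounds. Binding measured by fluorescence polarization.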
Chain of Tumor susceptibility gene 101 protein (Homo sapiens) (Q99816 whole entry, looked up, the tested form may be a part): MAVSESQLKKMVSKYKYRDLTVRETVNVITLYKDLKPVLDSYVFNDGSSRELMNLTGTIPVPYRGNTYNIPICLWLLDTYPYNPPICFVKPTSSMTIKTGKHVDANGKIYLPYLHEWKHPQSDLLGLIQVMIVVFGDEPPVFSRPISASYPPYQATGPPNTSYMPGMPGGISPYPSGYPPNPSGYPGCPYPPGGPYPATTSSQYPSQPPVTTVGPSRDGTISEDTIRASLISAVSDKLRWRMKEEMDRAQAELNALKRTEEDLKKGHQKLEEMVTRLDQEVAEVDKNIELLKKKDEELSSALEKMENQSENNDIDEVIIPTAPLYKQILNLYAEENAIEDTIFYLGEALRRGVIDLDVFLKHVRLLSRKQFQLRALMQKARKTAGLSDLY

Assay [11] addresses Beta-2 adrenergic receptor (Homo sapiens) (UniProt P07550). Put plainly: qHTS validation assay of beta-arrestin-biased ligands of beta2-adrenergic receptor (AID 485366). An outline of the steps:
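Compound series up to 46 microM applied to beta2-AR/beta-arrestin Tango cells, 18 hr, 37 degrees C, 5% CO2. Read-out: tTA-driven luciferase luminescence, converted to %Activity; concentration-response curves assigned curve classes.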

For assay [12], the target named is Ferritin light chain (Equus caballus) (UniProt P02791). As to the kind of experiment: qHTS Validation Assay for Identification of Novel General Anesthetics (AID 2323). Note: series mostly up to about 77 µM. An outline of the steps: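 Horse-spleen apoferritin (10 uM) in PBS with 50% saturated 1-aminoanthracene; compounds pin-transferred, 10 min at room temperature. Fluorescence read at 380/535 nm, normalized to free 1-AMA and 1-AMA/apoferritin values; four-parameter Hill fit.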
Chain of Ferritin light chain (Equus caballus) (P02791 2-175 limits assumed): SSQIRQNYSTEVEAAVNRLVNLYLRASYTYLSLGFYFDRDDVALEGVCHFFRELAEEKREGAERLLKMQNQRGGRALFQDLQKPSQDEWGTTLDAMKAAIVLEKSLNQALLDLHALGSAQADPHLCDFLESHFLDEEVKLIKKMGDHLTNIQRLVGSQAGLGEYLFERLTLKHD

Assay [13] can be described thus: High Content Imaging Cell-Based qHTS for Inhibitors of the mTORC1 Signaling Pathway in MEF Cells (AID 2667). Note: potency is the fitted concentration of half-maximal effect. The method in brief:
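Read-out is the share of phospho-rpS6-positive cells per well, from Hoechst-normalized Alexa-488 Ser235/236 staining imaged on IN Cell. Cells: WT Tsc2-expressing Tsc2-/-, p53-/- MEFs exposed to compound for 24 hrs.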

The nature of assay [14]: Cytometry Cell-Based qHTS for Inhibitors of the mTORC1 Signaling Pathway in MEF cells (AID 2668). Note: potency is the fitted concentration of half-maximal effect. An outline of the steps: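 MEFs (Tsc2-/-, p53-/- stably expressing WT Tsc2) treated 24 h at 37 degree Celsius, fixed, stained with Alexa-488 anti-phospho-rpS6 Ser235/236 and propidium iodide; Acumen laser scanning. Reported as % positive cells, phospho-S6 normalized to PI.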

Assay [15] can be described thus: Validation screen for small molecules that induce DNA re-replication in MCF 10A normal breast cells (AID 463097). Note: nearly all actives have a fitted effect of over 60% in size. The method in brief: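 MCF 10A cells exposed to compound 48 hr at 37 C, 5% CO2, then Hoechst-stained 40 min. Laser-scanning imaging of nuclear DNA content (405 nm ex, 500-530 nm em); re-replication scored as rise in nuclei with elevated fluorescence intensity.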

Assay [16] can be described thus: qHTS Validation Assay to Find Inhibitors of Chronic Active B-Cell Receptor Signaling (AID 485345; active = well fitted curve in the direction sought with a large enough effect in the main read-out, with a control signal flat, not every such curve was filed as active). An outline of the steps: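 TMD8 ABC-DLBCL cells stably carrying doxycycline-inducible IkappaBalpha–green luciferase fusion plus unfused red luciferase; compounds 46 uM to 3 nM, 4 h at 37C with doxycycline. Corrected green/red luminescence ratio normalized to 10 uM MG-132 and basal cell wells; curves fitted.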

The target of assay [17] is RecQ-like DNA helicase BLM (Homo sapiens) (UniProt P54132). As to the kind of experiment: qHTS Validation Assay for Inhibitors of Bloom's syndrome helicase (BLM) (AID 2364). The method in brief:
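50 nM BLM preincubated 15 min at room temperature with compound in pH 8.0 Tris buffer containing 2.5 ug/ml poly(dI-dC); started with 200 nM TAMRA/BHQ-2 forked duplex and 2 mM ATP (final). Unwinding read as TAMRA fluorescence increase, two reads 2 h apart.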

Records with an inconclusive call do not appear. The source made the active and inactive calls. Unless noted, calls come from the whole dose curve; as a rule, active = well fitted curve in the direction sought with a large enough effect; inconclusive = small, poorly fitted or top-dose-only effect, or another doubt; inactive = no such curve, though single readings can be large; an effect the other way counts as inactive or inconclusive.

Chain of Ubiquitin carboxyl-terminal hydrolase 2 (Homo sapiens) (O75604 whole entry, looked up): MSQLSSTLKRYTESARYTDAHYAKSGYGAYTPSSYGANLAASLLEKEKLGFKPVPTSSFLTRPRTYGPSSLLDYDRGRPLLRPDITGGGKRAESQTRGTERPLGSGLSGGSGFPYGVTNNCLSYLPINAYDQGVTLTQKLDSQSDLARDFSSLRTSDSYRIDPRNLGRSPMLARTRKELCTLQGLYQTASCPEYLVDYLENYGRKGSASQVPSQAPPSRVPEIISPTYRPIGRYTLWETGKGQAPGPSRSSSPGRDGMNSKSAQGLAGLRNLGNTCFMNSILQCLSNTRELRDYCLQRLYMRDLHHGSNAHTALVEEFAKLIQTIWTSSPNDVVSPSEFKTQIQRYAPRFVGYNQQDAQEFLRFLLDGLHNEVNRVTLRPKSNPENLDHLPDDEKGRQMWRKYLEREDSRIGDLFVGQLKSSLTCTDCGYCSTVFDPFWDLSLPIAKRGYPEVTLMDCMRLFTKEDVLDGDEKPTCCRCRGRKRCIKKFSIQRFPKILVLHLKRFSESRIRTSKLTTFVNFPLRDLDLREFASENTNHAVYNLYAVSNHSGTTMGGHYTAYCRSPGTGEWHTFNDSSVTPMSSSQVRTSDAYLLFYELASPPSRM
Chain of RecQ-like DNA helicase BLM (Homo sapiens) (P54132 whole entry, looked up): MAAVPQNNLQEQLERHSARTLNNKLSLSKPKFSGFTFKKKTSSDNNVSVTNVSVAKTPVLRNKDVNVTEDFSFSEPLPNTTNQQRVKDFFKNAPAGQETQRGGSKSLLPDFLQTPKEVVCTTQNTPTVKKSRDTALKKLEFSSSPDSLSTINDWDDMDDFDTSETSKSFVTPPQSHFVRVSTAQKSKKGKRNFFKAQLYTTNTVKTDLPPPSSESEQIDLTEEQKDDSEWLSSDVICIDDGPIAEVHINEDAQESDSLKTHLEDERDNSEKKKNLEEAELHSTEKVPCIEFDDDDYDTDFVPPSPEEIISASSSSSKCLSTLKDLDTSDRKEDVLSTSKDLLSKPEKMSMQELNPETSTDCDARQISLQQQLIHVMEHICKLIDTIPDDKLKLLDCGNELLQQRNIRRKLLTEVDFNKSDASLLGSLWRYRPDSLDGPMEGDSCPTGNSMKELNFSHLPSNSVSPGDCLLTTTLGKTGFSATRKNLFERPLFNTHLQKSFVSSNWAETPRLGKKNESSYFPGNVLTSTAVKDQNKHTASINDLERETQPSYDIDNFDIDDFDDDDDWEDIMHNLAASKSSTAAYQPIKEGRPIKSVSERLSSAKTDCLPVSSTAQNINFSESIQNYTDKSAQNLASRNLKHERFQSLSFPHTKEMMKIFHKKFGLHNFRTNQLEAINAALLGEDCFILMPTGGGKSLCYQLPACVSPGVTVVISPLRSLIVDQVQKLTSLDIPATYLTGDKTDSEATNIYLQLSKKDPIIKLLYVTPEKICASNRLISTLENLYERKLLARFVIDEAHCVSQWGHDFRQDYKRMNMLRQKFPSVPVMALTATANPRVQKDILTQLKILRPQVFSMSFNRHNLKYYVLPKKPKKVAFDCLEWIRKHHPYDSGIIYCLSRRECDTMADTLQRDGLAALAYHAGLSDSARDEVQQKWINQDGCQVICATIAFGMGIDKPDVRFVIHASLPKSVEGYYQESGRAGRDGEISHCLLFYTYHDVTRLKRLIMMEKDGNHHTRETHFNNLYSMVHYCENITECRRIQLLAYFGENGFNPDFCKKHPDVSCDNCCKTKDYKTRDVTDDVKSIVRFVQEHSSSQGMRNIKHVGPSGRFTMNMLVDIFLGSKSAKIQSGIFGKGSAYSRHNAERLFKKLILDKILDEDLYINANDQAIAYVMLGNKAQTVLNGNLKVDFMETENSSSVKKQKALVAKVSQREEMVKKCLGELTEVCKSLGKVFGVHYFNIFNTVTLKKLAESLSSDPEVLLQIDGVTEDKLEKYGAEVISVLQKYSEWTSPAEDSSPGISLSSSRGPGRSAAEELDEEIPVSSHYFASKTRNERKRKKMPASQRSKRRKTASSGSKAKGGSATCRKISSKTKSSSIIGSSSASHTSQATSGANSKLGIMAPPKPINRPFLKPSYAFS
Chain of ATP-dependent DNA helicase Q1 (Homo sapiens) (P46063 whole entry, looked up): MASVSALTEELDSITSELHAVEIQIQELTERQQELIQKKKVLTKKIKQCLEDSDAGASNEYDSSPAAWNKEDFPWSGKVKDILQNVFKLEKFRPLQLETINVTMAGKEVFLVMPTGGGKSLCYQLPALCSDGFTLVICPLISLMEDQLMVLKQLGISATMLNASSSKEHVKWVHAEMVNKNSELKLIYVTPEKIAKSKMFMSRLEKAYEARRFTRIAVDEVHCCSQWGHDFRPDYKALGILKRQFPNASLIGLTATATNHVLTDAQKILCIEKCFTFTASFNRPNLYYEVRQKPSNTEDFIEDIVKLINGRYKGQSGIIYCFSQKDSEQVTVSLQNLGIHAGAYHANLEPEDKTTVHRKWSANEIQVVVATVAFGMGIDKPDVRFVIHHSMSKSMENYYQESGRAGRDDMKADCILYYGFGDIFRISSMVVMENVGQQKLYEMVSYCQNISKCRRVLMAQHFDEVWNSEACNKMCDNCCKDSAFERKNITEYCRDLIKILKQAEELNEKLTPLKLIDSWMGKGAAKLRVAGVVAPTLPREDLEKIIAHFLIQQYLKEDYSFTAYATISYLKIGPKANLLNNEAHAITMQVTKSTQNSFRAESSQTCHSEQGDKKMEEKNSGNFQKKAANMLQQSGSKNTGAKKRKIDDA
Chain of Beta-2 adrenergic receptor (Homo sapiens) (P07550 whole entry, looked up): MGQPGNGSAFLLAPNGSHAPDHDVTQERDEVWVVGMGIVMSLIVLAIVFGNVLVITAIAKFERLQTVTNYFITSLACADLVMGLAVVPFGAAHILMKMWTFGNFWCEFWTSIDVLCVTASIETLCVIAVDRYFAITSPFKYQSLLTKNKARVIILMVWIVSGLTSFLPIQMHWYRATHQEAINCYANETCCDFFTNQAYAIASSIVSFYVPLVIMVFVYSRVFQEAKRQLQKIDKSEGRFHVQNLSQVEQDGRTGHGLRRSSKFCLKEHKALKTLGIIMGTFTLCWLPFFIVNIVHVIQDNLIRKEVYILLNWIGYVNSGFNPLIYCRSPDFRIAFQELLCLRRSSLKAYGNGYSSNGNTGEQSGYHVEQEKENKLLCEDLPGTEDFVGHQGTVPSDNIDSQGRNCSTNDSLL

Turning to `O=C1O/C(=C/Br)CCC1c1cccc2ccccc12` (stereo not drawn), the Potency entry in [1], in assay [3], in assay [5], in assay [7], in [8] and in assay [9] was “inactive” each time. Besides, the Potency in assay [2] was 11.2 µM (active). The result in assay [4], in assay [6], in assay [10] and in assay [11] was inactive.

With `C=CC(N)CCC(=O)O` (stereo not drawn), the Potency result in assay [1], in [2], in [3], in assay [12], in assay [5] and in [7] was “inactive” in each case. Further, the Potency result in [13], in [14], in assay [15], in [8] and in assay [9] was “inactive” each time. Moreover, the compound was called inactive in [4], in assay [6], in assay [10], in [16] and in assay [11].

Consider `N=C(N)SCCc1ccc(CCSC(=N)N)cc1`, for which the Potency entry in [1], in assay [3], in [12], in assay [5], in assay [7] and in assay [13] was “inactive” in each case. Also, the Potency result in assay [14], in assay [15], in [8] and in assay [9] was “inactive” each time. The Potency in [2] is 11.2 µM (active). The call in [4], in assay [6], in assay [10], in [16] and in assay [11] was inactive.

Turning to `c1cnc2c(c1)ccc1cccnc12`, the Potency in assay [1] is 2 µM (active); in assay [2], 1 µM (active); in assay [3], 2 µM (active); in assay [13] it was 46.5 nM (active); in assay [14], 4.65 µM (active). Besides, the Potency result in [12], in assay [5], in [17], in assay [7] and in assay [8] was “inactive” in each case. Besides, the outcome in assay [6], in [10], in [16] and in assay [11] was inactive.

Regarding `COc1cc(C(O)CO)ccc1OS(=O)(=O)O` (stereo not drawn), the Potency entry in [1], in assay [2], in assay [3], in assay [12], in [5] and in [17] was “inactive” each time. For the same compound, the Potency result in [7], in [14], in [15] and in assay [8] was “inactive” each time. For the same compound, the call in assay [4], in assay [6], in [10], in assay [16] and in assay [11] was inactive.

Take `NC(=O)C(=O)O`: the Potency result in assay [1], in assay [2], in assay [3], in assay [12], in assay [5] and in [7] was “inactive” throughout. The Potency result in assay [13], in [14], in [15], in assay [8] and in assay [9] was “inactive” in each case. The result in assay [4], in assay [6], in [10], in assay [16] and in assay [11] was inactive.

As to `O=C(O)CC1CCCc2ccccc2C1O` (stereo not drawn), the Potency result in [1], in [2], in assay [3], in assay [12], in assay [5] and in assay [7] was “inactive” in each case. Besides, the Potency result in assay [14], in assay [15], in assay [8] and in [9] was “inactive” throughout. The outcome in assay [4], in assay [6], in [10] and in [16] was inactive.

With `O=C(O)CC[C@@H](C(=O)O)N1C(=O)c2ccccc2C1=O`, the Potency result in assay [1], in assay [2], in [3], in assay [12], in assay [5] and in assay [17] was “inactive” each time. In addition, the Potency result in assay [7], in assay [13], in assay [14], in [15], in assay [8] and in [9] was “inactive” throughout. Further, the outcome in assay [6], in assay [10], in assay [16] and in assay [11] was inactive.
